Sampled rows, rich in hits. Any-hit rate of the full collection: about 9.7%.
WNV protease inh – blocks West Nile virus NS2B-NS3 protease activity | AID 577 | z-score (no concentration beside the values) | WNV NS2B-NS3 protease, fluorogenic substrate Ex360/Em465; hits give low values | 65,000 tested, 0.18% active; in the data active = z-score below about -3
M1 agonist – activates the M1 muscarinic receptor; B-score at 10 µM; 64,000 tested, 3% active; CHO-M1 cells, Fluo-4 calcium fluorescence, agonist mode; hits give high values;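 active = fluorescence rise, raw or as B-score row- and column-corrected plate score, outside the 99.7% band of its plate's samples, either direction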
Autofluor 339 – intrinsic fluorescence of library compounds, ex339/em460 – biochemical, MLSMR library, data from DPM-DC assay, artefact control, profiling panel; compound autofluorescence, ex339/em460 nm, NADH buffer; hits give high values; 1 = no-compound wells, NADH background; fluorescence fold increase at 10 µM; 65,000 tested, 5.5% active;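 active = at 10 µM, mean starting fluorescence two-fold or more over control wells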;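 also: signal is the first read of a kinetic run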
Abs 340nm – absorbance at 340 nm; compound absorbance at 340 nm, fold over control; fold change at 10 µM; 65,000 tested, under 10 active; AID 708;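 active = at 10 µM dose, initial 340 nm absorbance at least 2 fold that of control wells; inactive = change under 2 fold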;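 also: initial absorbance extrapolated from kinetic A340 decline of NADH oxidation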
M1 antagonist – antagonists of rat M1 muscarinic receptor. P08482. CHO-M1 cells, Fluo-4 calcium, ACh EC80 antagonist mode; hits give low values. B-score at 10 µM. 64,000 tested, 3.4% active. AID 628;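 active = calcium fluorescence response, raw or row-and-column corrected B-score, differing from the plate sample mean either way at a set confidence level, mostly lower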
Target sequence (P08482 whole entry, looked up): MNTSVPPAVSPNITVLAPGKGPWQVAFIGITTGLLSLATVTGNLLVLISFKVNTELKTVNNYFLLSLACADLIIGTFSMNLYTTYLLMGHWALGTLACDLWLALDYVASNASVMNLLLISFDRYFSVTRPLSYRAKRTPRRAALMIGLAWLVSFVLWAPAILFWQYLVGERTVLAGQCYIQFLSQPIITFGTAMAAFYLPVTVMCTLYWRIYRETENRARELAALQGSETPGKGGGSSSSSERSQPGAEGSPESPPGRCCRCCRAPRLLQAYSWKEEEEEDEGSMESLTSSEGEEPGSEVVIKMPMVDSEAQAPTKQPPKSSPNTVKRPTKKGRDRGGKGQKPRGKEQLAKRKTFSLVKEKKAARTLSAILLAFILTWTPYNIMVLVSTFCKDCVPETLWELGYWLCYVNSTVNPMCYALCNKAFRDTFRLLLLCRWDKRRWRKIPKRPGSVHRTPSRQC
BAP1 inh – blocks human BAP1 ubiquitin-AMC hydrolysis; 72,000 tested, 0.48% active; Q92560; calls only at 20 µM; AID 436; recombinant BAP1, Ub-AMC hydrolysis fluorescence kinetic; hits give low values;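 active = activity remaining at or below 50% of control, provided the compound also passes the data quality filters; inactive = the rest, including low values that fail the filters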;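 also: 100% = DMSO wells rate and 0% = substrate alone blank rate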
* marks the source's active call; other numbers are inactive results; i = inactive; · = no result given.

SMILES	WNV protease inh	M1 agonist	Autofluor 339	Abs 340nm	M1 antagonist	BAP1 inh
CCSc1nnc2c(n1)OC(c1cccc([N+](=O)[O-])c1)Nc1ccccc1-2 (stereo not given)	·	·	·	·	·	i
COc1ccc2noc3c2c1C(=O)c1ccccc1-3	-0.84	354*	1.1	1	-12*	i
O=C1OC2c3ccccc3C(=O)N2c2ccccc21 (stereo not given)	·	·	·	·	·	i
O=C1Sc2cccc3cccc1c23	·	·	·	·	·	i
O=C(NC1CC1)c1cc2c(s1)-c1ccccc1OC2	9.1	-0.96	2.1*	1.1	-0.5	i
CN(C)c1nc2sc3c(c2c(=O)n1C)CC(C)(C)OC3	-0.53	-2.3	1.1	1.1	-0.19	i
CCOC(=O)CNC(=O)CSc1ncnc2c1cnn2-c1ccccc1	1.2	-1.2	1	1	-0.94	i
Cc1ccc2c(c1)[nH]c1c(=O)n(CCN3CCCCC3)cnc12	-0.5	0.34	1.7	1.1	0.063	i
O=C(c1cccc(Cl)c1)N1CCN(c2ccc(F)cc2)CC1	·	·	·	·	·	i
Cn1c2ccccc2c2c(C(=O)N3CCN(c4ccccc4)CC3)cn(C3CCCC3)c(=O)c21	0.19	0.013	1.4	1.1	-0.26	i
COc1ccc2c(c1)-c1cc(Cl)ccc1S(=O)(=O)N2S(=O)(=O)c1ccc2ccccc2c1	·	·	·	·	·	i
N#Cc1cc2ccc(N3CCOCC3)cc2cc1C#N	-0.01	-2.4	2.5*	1	-1.6	i
O=C1c2ccccc2NC2(CCCCC2)N1c1ccc(O)cc1	0.74	-0.56	3.7*	1.1	0.1	·
CC(=O)N1CCc2cc(C(=O)CN3CCCN(Cc4ccc(F)cc4)C3)ccc21	0.05	-0.63	1.2	1.1	-0.49	i
CCC(C)(C)n1nnnc1C(c1cc2cc3c(cc2[nH]c1=O)OCO3)N1CCN(C)CC1 (stereo not given)	1.1	-0.33	3.8*	1.1	-0.66	·
N#Cc1nc(-c2ccco2)oc1NCCc1ccccc1	-0.42	-0.049	2.1*	1	-0.9	·
COc1ccc(-c2nc(C#N)c(NC(C)C)o2)cc1	1.1	0.75	2.3*	1.1	0.4	·
COc1ccc([N+](=O)[O-])cc1N1C(=O)C2C3C=CC(CC3)C2C1=O (stereo not given)	·	·	·	·	·	i
O=C(O)c1cc2c(s1)-c1ccccc1OC2	1.2	0.49	2.2*	1.2	0.71	·
O=C(Nc1ccc2oc(-c3ccc(Br)cc3)nc2c1)c1ccc(Cl)cc1	·	·	·	·	·	i
CCOC(=O)N1CCC(NC(=O)c2cn(-c3ccc(OC)cc3)c(=O)c3ccccc23)CC1	1.6	0.33	1.2	1	0.33	i
COc1ccc(OC)c(C2C3=C(CCCC3=O)Nc3nc4ccccc4n32)c1 (stereo not given)	-0.32	-0.69	1.7	1.1	0.27	i
CC1CCC(NC(=O)CN2C(=O)C3CCCN3c3ncc(Cl)cc32)CC1 (stereo not given)	0.29	1.1	2.3*	1.1	-0.31	·
CCOC(=O)c1cccnc1SCc1cc(=O)n2ccccc2n1	-1.1	-0.86	1.9	1.1	-0.2	i
Cc1occc1C(=O)NCCCc1ccccc1	-0.64	0.28	1.1	1.1	1	i
SMILES	WNV protease inh	M1 agonist	Autofluor 339	Abs 340nm	M1 antagonist	BAP1 inh
O=C1c2ccccc2C(=O)N1CCC(=O)N(C1CCCCC1)C1CCCCC1	·	·	·	·	·	i
Cc1cccc(NC(=O)CC2Sc3ccc(C(F)(F)F)cc3NC2=O)c1C (stereo not given)	·	·	·	·	·	i
COc1ccc2c(c1)cc(C(=O)O)n2C	-0.41	-0.57	2.5*	1	0.43	·
O=C1CCCN1Cc1cc(Cl)c2cccnc2c1O	·	·	·	·	·	i
CCOc1ccc2[nH]c(=O)c(CN(Cc3ccco3)C(=O)c3ccc(Br)cc3)cc2c1	-1.4	0.68	1.6	0.98	0.0084	·
CC(C)c1nc(N2CCOCC2)c(C#N)c2c1CCC2	-0.19	-0.44	2*	1	-0.0022	i
Cc1c(C)c2cc(Cl)c(O)c(CN3CCCCC3)c2oc1=O	1.2	0.2	2.5*	1	-0.042	i
COc1cc(OC)c(C2SCCN2C(=O)c2cc3ccccc3oc2=O)cc1OC (stereo not given)	·	·	·	·	·	i
Cc1cc(C)n2nc3nc4c(cc3c2n1)CCCC4	-0.94	0.72	2.2*	1.1	-0.41	·
Cc1nc(-c2cc3cc(Cl)ccc3oc2=O)cc2c1c(=O)oc1ccc(Cl)cc12	·	·	·	·	·	i
N#Cc1nc(COc2ccccc2F)oc1NCCCn1ccnc1	0.62	-0.72	1.1	1	-0.62	i
COc1ccccc1NC(=O)c1ccc(Cl)c(S(=O)(=O)N2CCOCC2)c1	0.36	-2	1.1	1.1	0.23	i
COc1ccc(Br)cc1C1C(N2C(=O)c3ccc([N+](=O)[O-])cc3C2=O)C(=O)N1c1ccc(C)cc1C (stereo not given)	·	·	·	·	·	i
CC(C)CCn1cnc2c(c1=O)c1nc3ccccc3nc1n2Cc1ccc2c(c1)OCO2	-0.54	-1	3.6*	1.1	0.56	i
COc1cc(NC(=O)c2nn3c(C(F)(F)F)cc(-c4ccccc4)nc3c2Br)cc([N+](=O)[O-])c1	·	·	·	·	·	i
CCOc1ccc(S(=O)(=O)NCc2ccc(F)cc2)c2cccnc12	-0.46	0.23	3.5*	1.1	0.44	i
CCOC(=O)N1CC=C2C(C#N)=C(N)C(C#N)(C#N)[C@H](c3ccsc3)[C@H]2C1	0.94	-0.41	1.7	1	0.77	i
COC(=O)c1c(NC(=O)c2cccs2)sc2c1CCC(C)C2 (stereo not given)	-1.7	-0.35	3.1*	1.1	-0.11	·
N#CCNC(=O)c1ccccc1Br	·	·	·	·	·	i
CC1CCc2nc(N)c(C#N)c(-c3ccncc3)c2C1 (stereo not given)	-0.21	·	3.8*	1.1	·	·
COC(=O)c1ccc(C(=O)OC)c(NS(=O)(=O)c2ccc(NC(C)=O)cc2)c1	2.2	1.7	2.2*	1.1	-0.27	i
CNC(=O)c1cc2cc(OC)ccc2oc1=N	1.8	0.97	2.5*	1.1	0.36	i
O=C(NC1=NCCS1)c1ccc(-c2ccc(Cl)cc2)o1	1.8	0.85	2.1*	1.3	0.0041	·
Cc1cc2nnc(SCc3ccccc3F)n2c2ccccc12	·	·	·	·	·	i
CCC(CC)C(=O)Nc1c2cnn(-c3ccccc3)c2nc(=O)n1-c1ccccc1	1	-0.73	2.2*	1	-0.2	·
COC(=O)c1ccc(COc2ccc3c(C)c(C)c(=O)oc3c2C)o1	1.1	0.49	2*	1.1	0.26	·
CCCCc1cc(=O)oc2c(CN3CCCC3)c(O)c(Cl)cc12	11	-0.2	3*	1	-0.074	·
COc1ccc(-c2cc(C(F)F)n3ncc(C(=O)N4CCN5CCCC5C4)c3n2)cc1 (stereo not given)	-0.42	·	3.6*	1.1	·	i
Clc1ccc(Cc2noc(Cc3ccccc3)n2)cc1Cl	-1.5	-0.27	1.1	1	1.8*	i

High-throughput results deposited in PubChem by several laboratories.
